Results filed as inconclusive are left out. Where a call stands in place of a potency, no number is given. Activity calls are given as the source filed them. Calls follow the shape of the dose curve; as a rule, active = well fitted inhibition curve with a large enough effect; inconclusive = small, poorly fitted or top-dose-only effect; inactive = no such curve, though single readings can be large or run the other way.
Assay: qHTS to identify inhibitors of the type 1 interferon - major histocompatibility complex class I in skeletal muscle: primary screen against the NCATS Mechanism Interrogation Plate v5.0 (MIPE) Libary (AID 1347411); also: nearly all actives have a fitted effect of over 65% in size
Conditions: iHSKM cells + IFN-b, HiBiT-tagged MHC-I luminescence, 24 h; series mostly up to 45.8 µM
In short: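 Immortalized human C25cl48 myoblasts with HiBit knocked into endogenous HLA-B*08:01 were stimulated with 4.0 ng/ml IFN-beta and exposed to compounds (11-point 1:3 titration, top 46 uM final) for 24 hrs at 37 C; HiBiT lytic luminescence measured.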
For `CC(C)NC(=O)N1CC[C@H](N=C2Nc3cc(F)ccc3N(CC(F)F)c3ccc(Cl)cc32)C1`, the activity change, negative = inhibition was -19.9% [at 8.44 µM] (inactive).
With `CCNC1(C(N)=O)CCN(c2ncnc3c2nc(-c2ccccc2Cl)n3-c2ccc(Cl)cc2)CC1` the Potency was “inactive”.
For `Cn1cc(-c2ccc(F)c(C(F)(F)F)c2)nc1C1CCN(c2ncnc3[nH]ncc23)CC1`, the Potency was “inactive”.
With `O=C(NC[C@H](O)CN1CCc2ccccc2C1)c1ccnc(NC2CCC2)c1` the Potency was “inactive”.
In the case of `CCCCNc1ncc(-c2ccc(CN3CCOCC3)cn2)c(NC2CCC(O)CC2)n1` (stereo not given), the Potency is reported as “inactive”.
With `Cc1cc(-c2cc(OC(=O)c3ccccc3)ccc2Cl)cc2nnc(Nc3ccc(OCCN4CCCC4)cc3)nc12` the Potency was “inactive”.
In the case of `CC1(C)CN(C(=O)c2ccc(-c3cccc4nc(NC(=O)C5CC5)nn34)cc2)C1`, the Potency is reported as 4.15 µM (active).
With `Cc1[nH]c(/C=C2\C(=O)Nc3ccc(S(=O)(=O)N(C)c4cccc(Cl)c4)cc32)c(C)c1C(=O)N1CCN(C)CC1` the Potency was 16.5 µM (active).
With `C=CCNC1=C2C[C@@H](C)C[C@H](OC)[C@H](O)[C@@H](C)/C=C(\C)[C@H](OC(N)=O)[C@@H](OC)/C=C\C=C(/C)C(=O)NC(=CC1=O)C2=O` the Potency was 0.829 µM (active).
With `C[C@H](CN(C)C)Oc1nc(Nc2cc3cccc(Cl)c3cn2)cnc1C#N` the Potency was “inactive”.
In the case of `COc1cccc(OCCCN)c1-c1cc(Nc2cnc(C#N)cn2)n[nH]1`, the Potency is reported as 6.58 µM (active).
With `COc1cc(S(C)(=O)=O)ccc1Nc1nc2ccc(-c3ccc(NC(=O)[C@H](C)c4ccc(F)cc4)cc3)cn2n1` the Potency was “inactive”.
In the case of `O=C(O)C1=CO[C@@H](O[C@@H]2O[C@H](CO)[C@@H](O)[C@H](O)[C@H]2O)[C@@H]2C(CO)=CC[C@H]12`, the Potency is reported as “inactive”.
With `Cc1c(NC(=O)c2cc3c(s2)CCCC3)cccc1-c1cn(C)c(=O)c(Nc2ccc(C3C(=O)N(C)CCN3C)cc2)n1` (stereo not given) the Potency was “inactive”.
With `Cc1nnc(C[C@@H]2C=C(c3ccc(Cl)cc3)c3ccccc3-n3c(C)nnc32)o1` the Potency was “inactive”.
In the case of `CCN(c1cc(-c2ccc(CN3CCOCC3)cc2)cc(C(=O)NCc2c(C)cc(C)[nH]c2=O)c1C)C1CCOCC1`, the Potency is reported as “inactive”.
In the case of `NC(=O)c1ccccc1Nc1ccnc(Nc2cccc(O)c2)n1`, the Potency is reported as 4.66 µM (active).
In the case of `COc1c(C)cc(NC(=O)c2nn(Cc3ccc(F)cc3)c3c2CN(C(=O)c2ccc[nH]2)C[C@]3(C)C(N)=O)cc1C`, the activity change, negative = inhibition is reported as -14.7% [at 8.44 µM] (inactive).
For `O=C(Nc1ccnc(NC(=O)C2CC2)c1)c1c(Cl)cccc1Cl`, the Potency was “inactive”.
With `COc1cc2c(cc1OCCCN1CCCC1)N=C(N)C21CCC1` the Potency was “inactive”.
With `CC#C[C@@H](CC(=O)O)c1ccc(OCc2cccc(-c3ccc(C(F)(F)F)cc3)c2)cc1` the Potency was “inactive”.
In the case of `C[C@@H]1COCCN1c1cc(=O)n2c(n1)N(Cc1cncc(Cl)c1)[C@H](C(F)(F)F)CC2`, the Potency is reported as “inactive”.
With `O=C(Nc1cccnc1)c1cc(-c2ccnc(F)c2)ccc1OCc1ccccc1` the Potency was “inactive”.
In the case of `CCC[C@H](N[C@H]1CCc2cc(F)cc(F)c2C1)C(=O)Nc1cn(C(C)(C)CNCC(C)(C)C)cn1`, the Potency is reported as “inactive”.
In the case of `O=C(NCCCNc1nc(Nc2cccc(CN3CCOCC3)c2)ncc1C1CC1)C1CCC1`, the Potency is reported as “inactive”.
For `CCNC(=O)C#Cc1ccc2c(C(=Nc3ccc(CN(C)C)cc3)c3ccccc3)c(O)[nH]c2c1`, the Potency was 4.04 µM (active).
In the case of `CCn1c(N)c(C(=O)NC)c(=O)c2ccc(C#CC(C)(O)COC)nc21` (stereo not given), the Potency is reported as “inactive”.
In the case of `Cc1cc2c(F)c(Oc3ncnn4cc(OCC(C)OC(=O)C(C)N)c(C)c34)ccc2[nH]1` (stereo not given), the Potency is reported as “inactive”.
For `O=C(Nc1ccc2[nH]nc(-c3ccncc3)c2c1)[C@@H]1CCN(CC(=O)N2CCN(c3ccc(-c4ncccn4)cc3)CC2)C1`, the Potency was “inactive”.
For `COc1ccc(CNc2nc(N(CCO)CCO)nc3c2ncn3C(C)C)cc1`, the Potency was 4.66 µM (active).

— PubChem BioAssay (NCATS)
Potency is read from the fitted curve at half-maximal effect.
